# The campaign covered roughly 280,000 compounds. About 1,700 (0.61%) were called active. No stated cut-off is given here; in the data, active means inhibition mostly above about 24% (no sharp cut-off); inactive means mostly below about 32%. The list comes from a sample in which actives are over-represented; it also holds similar structures and randomly drawn compounds.
# Assay: NALP1 inflammasome inhibitors in reconstituted yeast, colorimetric, S. cerevisiae, triplicate retest (AID 2071)
# Details: S. cerevisiae NALP1/ASC/caspase-1 growth, X-gal OD620, 72 h, stronger effect = higher value
compound,measurement,setting,value
COc1ccc(S(=O)(=O)Nc2ccc3c(c2)OCO3)cc1Cl,inhibition,at 10 µM unless noted,27.9% (active)
CNS(=O)(=O)c1ccc(NC(=O)Nc2ccc3c(c2)OCO3)cc1,inhibition,at 10 µM unless noted,-4.3% (inactive)
COc1ccc(S(=O)(=O)Nc2ccc(S(=O)(=O)N3CCCCC3)cc2)cc1OC,inhibition,at 10 µM unless noted,22.8% (inactive)
Cc1cc(N=Nc2ccc3ccccc3c2)ccc1O,inhibition,at 10 µM unless noted,1.2% (inactive)
CC[C@]1(c2ccccc2OC)C(=O)N(C(=O)OC)N1C(=O)OC,inhibition,at 10 µM unless noted,34.1% (inactive)
CCOC(=O)C1(Cc2ccccc2C)CCCN(C(=O)CN2C(=O)CSC2=O)C1 (configuration not stated),inhibition,at 10 µM unless noted,20% (inactive)
O=C(NC(=S)N1CCCCC1c1cccnc1)c1ccccc1 (configuration not stated),inhibition,at 10 µM unless noted,-18% (inactive)
CCn1c(=N)n(CC(=O)c2cccc(OC)c2)c2ccccc21,inhibition,at 10 µM unless noted,31.5% (active)
COc1ccc2cc(C(=O)O)n(CC(=O)c3ccccc3)c2c1,inhibition,at 10 µM unless noted,14% (inactive)
CCCn1c(=N)n(CC(=O)c2ccc(Cl)c(Cl)c2)c2ccccc21,inhibition,at 10 µM unless noted,23.1% (inactive)
Cc1cccc(NC(=O)C2CCN(C(=O)NC3CCCCC3)CC2)c1,inhibition,at 10 µM unless noted,3.7% (inactive)
Cc1ccccc1NC(=O)C1CCN(C(=O)NC2CCCCC2)CC1,inhibition,at 10 µM unless noted,40.8% (active)
O=C(Nc1cccc2c1CCCC2)C1CCN(C(=O)NC2CCCCC2)CC1,inhibition,at 10 µM unless noted,-14.2% (inactive)
O=S(=O)(Oc1ccccc1C(=S)N1CCOCC1)c1ccc(Cl)cc1,inhibition,at 10 µM unless noted,1.2% (inactive)
Cc1ccc(OCc2cc(C(=O)N(C)CCn3ccnc3C)no2)cc1C,inhibition,at 10 µM unless noted,5.1% (inactive)
CC(C)N1C(=S)SC(C)(C)C1n1oc(=O)n(-c2ccc(Cl)c(Cl)c2)c1=O (configuration not stated),inhibition,at 10 µM unless noted,0.9% (inactive)
COc1ccc(N2C(=O)CNC2=S)cc1,inhibition,at 10 µM unless noted,-21.9% (inactive)
O=C1CSC(=S)N1c1ccc(O)cc1,inhibition,at 10 µM,76.7% (active)
same,inhibition,"triplicate retest, at 20 µM",95.9%
COc1ccc(CCN=C2SCC(=O)N2C)cc1OC,inhibition,at 10 µM unless noted,2.2% (inactive)
Cc1cc(=O)cc(C)n1-c1ccc(Cl)c(Cl)c1,inhibition,at 10 µM unless noted,-5.9% (inactive)
COc1cc(N2C(=O)CSC2=S)cc(OC)c1OC,inhibition,at 10 µM,52.7% (active)
same,inhibition,"triplicate retest, at 20 µM",57.6%
COc1cccc(C2SCC(=O)N2c2cccc(C)c2)c1OC (configuration not stated),inhibition,at 10 µM unless noted,9.2% (inactive)
CCOc1cccc(/C=N/N2C(=O)CSC2=S)c1O,inhibition,at 10 µM unless noted,-14.2% (inactive)
O=C1CSC(=S)N1c1ccc(Cl)c(Cl)c1,inhibition,at 10 µM unless noted,44.2% (active)
Cc1cccc(Nc2nc(-c3ccccc3)cs2)n1,inhibition,at 10 µM unless noted,19.1% (inactive)
CCOc1ccccc1NC(=S)N1CCN(c2cccc(C)c2C)CC1,inhibition,at 10 µM unless noted,4.9% (inactive)
CC(C)c1ccc2oc(=O)cc(CN3CCN(Cc4ccccc4)CC3)c2c1,inhibition,at 10 µM unless noted,8.7% (inactive)
Cc1cc(Cl)nc(NC(=O)Nc2cccc(Cl)c2)n1,inhibition,at 10 µM unless noted,22.5% (inactive)
O=c1c(-c2cccc(Cl)c2)c[nH]n1-c1ccccc1,inhibition,at 10 µM unless noted,17% (inactive)
CCCn1c(C(C)Nc2nc(-c3ccc(C)cc3)cs2)nc2cc(Cl)c(N3CCCCC3)cc21 (configuration not stated),inhibition,at 10 µM unless noted,14.5% (inactive)
O=C(CSCc1ccccc1)Nc1ccccc1,inhibition,at 10 µM unless noted,8.9% (inactive)
Cn1c(CSCC(=O)Nc2ccccc2)nnc1SCc1ccccc1,inhibition,at 10 µM unless noted,38.6% (active)
Cn1c(CC(=O)Nc2ccccc2)nnc1SCC(=O)c1ccccc1,inhibition,at 10 µM unless noted,9.9% (inactive)
CCOC(=O)Nc1ccc2c(c1)N(C(=O)CCCl)c1ccccc1[S@]2=O,inhibition,at 10 µM unless noted,8.9% (inactive)
O=C(CCCN1C(=O)/C(=C/c2cccs2)SC1=S)Nc1ccc(O)cc1,inhibition,at 10 µM unless noted,5% (inactive)
Cc1cccc(C)c1NC(=O)C(Cl)C(=O)c1ccccc1 (configuration not stated),inhibition,at 10 µM,50.4% (active)
same,inhibition,"triplicate retest, at 20 µM",80.1%
Cc1cccc(C)c1NC(=O)C(c1ccccc1)N1CC(=O)Nc2ccccc21 (configuration not stated),inhibition,at 10 µM unless noted,19.2% (inactive)
Cc1cccc(C)c1NC(=O)N1CC(C)OC(C)C1 (configuration not stated),inhibition,at 10 µM unless noted,5.2% (inactive)
CCc1ccc(NC(=O)COC(=O)c2cccs2)cc1,inhibition,at 10 µM unless noted,8.1% (inactive)
Cc1nc2cc(NCc3cccs3)ccc2n1C,inhibition,at 10 µM unless noted,1.9% (inactive)
Cc1nc2cc(NC(=O)NC3CC3)ccc2n1C,inhibition,at 10 µM unless noted,29.1% (active)
Cn1c(CCN2CCCCCC2)nc2cc(NC(=O)Nc3ccccc3)ccc21,inhibition,at 10 µM unless noted,19.6% (inactive)
CCCOC1CCCN(C(=O)c2cc(COc3cncc(Cl)c3)on2)C1 (configuration not stated),inhibition,at 10 µM unless noted,-85.7% (inactive)
Cc1ccc(C)c(N2CCN(C(=O)CCCCCn3c(=S)[nH]c4ccc(N5CCOCC5)cc4c3=O)CC2)c1,inhibition,at 10 µM unless noted,-12.8% (inactive)
CCOc1ccc(NC(=O)CCCCCN2C(=O)[C@@H]3Cc4ccccc4CN3C2=O)cc1,inhibition,at 10 µM unless noted,12.6% (inactive)
Cc1ccc(Cn2c(C)c3cnn(CC(=O)NCc4ccccn4)c(=O)c3c2C)cc1,inhibition,at 10 µM unless noted,-2.5% (inactive)
CNC(=O)/C(C#N)=C/c1c(F)cccc1Cl,inhibition,at 10 µM unless noted,46.8% (active)
Cc1[nH]c2ccccc2c1/C=C(/C#N)C(=O)NC(C)C,inhibition,at 10 µM unless noted,0.1% (inactive)
N#C/C(=C\c1ccccc1C(F)(F)F)C(=O)Nc1ccccc1F,inhibition,at 10 µM unless noted,40.5% (inactive)
O=C(Nc1cccc2cccnc12)c1cccc(N2C(=O)CCC2=O)c1,inhibition,at 10 µM unless noted,15.2% (inactive)
N#Cc1ccc(C(=O)Nc2cccc3cccnc23)c(F)c1,inhibition,at 10 µM unless noted,40% (active)
O=C(Nc1cccc2cccnc12)c1cccc(Cl)c1,inhibition,at 10 µM unless noted,0.8% (inactive)
O=Cc1c(Nc2ccccc2Cl)nc2ccccn2c1=O,inhibition,at 10 µM unless noted,13.8% (inactive)
Cc1ccc(CCn2c3c(c4ccccc42)CN(C)CC3)cn1,inhibition,at 10 µM unless noted,39.6% (active)
COc1cc(Br)c(-c2sc(Nc3ccccc3)n[n+]2-c2ccccc2)cc1OC,inhibition,at 10 µM unless noted,-1.9% (inactive)
Cc1ccccc1Nc1nc(-c2cccnc2)cs1,inhibition,at 10 µM unless noted,16.4% (inactive)
COc1nnc(-c2ccc(C)c(S(=O)(=O)N(C)C)c2)c2ccccc12,inhibition,at 10 µM unless noted,17.5% (inactive)
Cc1ccc(Nc2nnc(SCC(=O)c3cc4ccccc4o3)s2)cc1C,inhibition,at 10 µM unless noted,5% (inactive)
CCc1ccc(Nc2nnc(SCC(=O)c3ccc4c(c3)NC(=O)CO4)s2)cc1,inhibition,at 10 µM unless noted,39.5% (active)
CCCc1nc2ccccc2c(C(=O)OCC(=O)c2ccc3c(c2)NC(=O)CO3)c1CC,inhibition,at 10 µM unless noted,-1.4% (inactive)
COc1ccc(C(=O)/C=C/c2cccnc2)c(OC)c1,inhibition,at 10 µM unless noted,-90.5% (inactive)
COc1ccc(O)c(/C=N/N=C/c2cccc([N+](=O)[O-])c2)c1,inhibition,at 10 µM unless noted,14.9% (inactive)
Cc1ccc(O)c(CNc2nc3ccccc3[nH]2)c1,inhibition,at 10 µM unless noted,10.8% (inactive)
COCC1CCN(C(=O)C2CCC(=O)N(Cc3cccc(C(F)(F)F)c3)C2)CC1 (configuration not stated),inhibition,at 10 µM unless noted,2.8% (inactive)
COc1ccc(Cl)cc1NC(=O)CN1CCN(C(=O)N2CCOCC2)CC1,inhibition,at 10 µM unless noted,5.1% (inactive)
Clc1cccc(CN2COc3c(cc(Cl)c4cccnc34)C2)c1,inhibition,at 10 µM unless noted,125% (active)
CC(C)CC(=O)N1CCN(Cc2cccc(Cl)c2)CC1,inhibition,at 10 µM unless noted,10.5% (inactive)
Nc1c(C(=O)NCc2ccccc2)nnn1Cc1cccc(Cl)c1,inhibition,at 10 µM unless noted,7% (inactive)
CCC(NC(=O)c1cc(COc2ccc(F)c(F)c2)on1)c1ccncc1 (configuration not stated),inhibition,at 10 µM unless noted,0.6% (inactive)
Cc1ccc(NS(=O)(=O)c2ccc(-c3coc(C)n3)cc2)c(C)c1,inhibition,at 10 µM unless noted,3.2% (inactive)
COC(=O)/C=C\C(=O)Nc1cccc([N+](=O)[O-])c1,inhibition,at 10 µM,108% (active)
same,inhibition,"triplicate retest, at 20 µM",116%
O=C(CSCC(=O)Nc1cccc([N+](=O)[O-])c1)Nc1ccccc1,inhibition,at 10 µM unless noted,27.6% (inactive)
COc1cccc(CNC(=O)CCCC(=O)Nc2cccc([N+](=O)[O-])c2)c1,inhibition,at 10 µM unless noted,-4.2% (inactive)
O=S1(=O)CCOC[C@H](CC2CCCCC2)N1Cc1ccc(F)cc1,inhibition,at 10 µM unless noted,22.6% (inactive)
C/C(=N\NC(=O)C1(C)CC1(Br)Br)c1ccc(C)cc1C (configuration not stated),inhibition,at 10 µM unless noted,-0.3% (inactive)
CCC(=O)c1ccc(OCC(O)CN2CC(C)OC(C)C2)cc1 (configuration not stated),inhibition,at 10 µM unless noted,0.7% (inactive)
O=C(COc1ccc(Cl)cc1)N1CCN(c2cccc(C(F)(F)F)c2)CC1,inhibition,at 10 µM unless noted,-4.3% (inactive)
CCC(=O)c1ccc(OCC(O)CN2CCN(c3cccc(C(F)(F)F)c3)CC2)cc1 (configuration not stated),inhibition,at 10 µM,52.2% (active)
same,inhibition,"triplicate retest, at 20 µM",65.2%
COc1ccc(S(=O)(=O)N2CCOC2CNC(=O)C(=O)NCc2ccncc2)cc1C (configuration not stated),inhibition,at 10 µM unless noted,0.1% (inactive)
CCC(=O)c1cn(CCOc2ccccc2OC)c2ccccc12,inhibition,at 10 µM unless noted,14.8% (inactive)
Cc1csc(=Nc2ccccc2)n1CCO,inhibition,at 10 µM unless noted,26.1% (inactive)
Cc1csc(=NC(=O)c2ccccc2)n1CCO,inhibition,at 10 µM unless noted,2.4% (inactive)
OCCn1c(-c2ccccc2)csc1=Nc1ccccc1,inhibition,at 10 µM unless noted,50.3% (active)
O=C(NCCCN1CCOCC1)c1cc(-c2ccccc2F)no1,inhibition,at 10 µM unless noted,20.9% (inactive)
C[N+](C)(C)CCNC(=O)c1cc[n+](Cc2ccccc2)c(/C=N/O)c1,inhibition,at 10 µM unless noted,6.7% (inactive)
O=C(NC1CCCC1)c1cc(-c2ccccc2)on1,inhibition,at 10 µM unless noted,15.4% (inactive)
CC(=O)C(C)n1cnc2scc(-c3ccc(C)cc3)c2c1=O (configuration not stated),inhibition,at 10 µM unless noted,-5% (inactive)
C/C(=N\NC(=O)COc1ccc(C)cc1[N+](=O)[O-])c1ccc2c(c1)OCCO2,inhibition,at 10 µM unless noted,12% (inactive)
COCCCNC(=O)COc1cc(C)c(Cl)c(C)c1,inhibition,at 10 µM unless noted,33.8% (active)
COCCNC(=O)COc1ccccc1C,inhibition,at 10 µM unless noted,6.3% (inactive)
CCOc1ccc(NS(=O)(=O)c2ccc(OCC(=O)NCCCOC)cc2)cc1,inhibition,at 10 µM unless noted,-2.5% (inactive)
CCSc1nsc(NC(=O)Nc2ccccc2OC)n1,inhibition,at 10 µM unless noted,18.6% (inactive)
COc1ccc(C(CCNCc2ccccc2F)c2ccc(F)cc2)cc1 (configuration not stated),inhibition,at 10 µM,46.5% (active)
same,inhibition,"triplicate retest, at 20 µM",74.4%
COc1ccc(CC(=O)NC(C)CCc2ccccc2)cc1 (configuration not stated),inhibition,at 10 µM unless noted,7.9% (inactive)
COc1cccc(CNCCc2c[nH]c3ccccc23)c1OCc1ccccc1F,inhibition,at 10 µM unless noted,-3.7% (inactive)
CCCOc1ccc(NC(=O)C2CCCNC2=O)cc1 (configuration not stated),inhibition,at 10 µM unless noted,7.4% (inactive)
CCCCNC(=O)C1CCC(=O)N1CCc1ccccc1 (configuration not stated),inhibition,at 10 µM unless noted,-0.8% (inactive)
CCCCNC(=O)C1CCCNC1=O (configuration not stated),inhibition,at 10 µM unless noted,42.8% (active)
O=[N+]([O-])c1ccc(NC(=S)N2CCN(c3ccccn3)CC2)cc1,inhibition,at 10 µM unless noted,9.2% (inactive)
CC(=O)N1c2ccc(S(=O)(=O)N3CCCC(C(=O)NCc4ccc(Cl)cc4)C3)cc2CC1C (configuration not stated),inhibition,at 10 µM unless noted,-3.9% (inactive)
COc1ccccc1NC(=O)C1CCN(C(=O)c2ccc(C(C)(C)C)cc2)CC1,inhibition,at 10 µM unless noted,3.2% (inactive)
